# Some structures have more than one record in an assay (separate samples or runs), and their calls can disagree. Activity calls are given as the source filed them. The calls were made as follows: active = hit-call score of the fitted dose curve at least 0.9, where 1 is the maximum; inactive = score below 0.9.
# Biological target: CCAAT/enhancer-binding protein beta (Homo sapiens) (UniProt P17676)
# Assay: ATG_C_EBP_CIS: Attagene CIS-FACTORIAL HepG2 Assay for human CCAAT/Enhancer Binding Protein (C/EBP) beta (AID 2282927)
# Conditions: HepG2 Attagene cis-factorial transcription factor reporter; actives raise or lower the signal
# Description: ATG_CIS is a cell-based, multiplexed-readout assay that uses HepG2, a human liver cell line, with measurements taken at 24 hours after chemical dosing in a 24-well plate.ATG_C_EBP_CIS is one of 52 assay component(s) measured or calculated from the ATG_CIS assay. It is designed to make measurements of mRNA induction, a form of inducible reporter, as detected with fluorescence intensity signals by Reverse transcription polymerase chain reaction (RT-PCR) and Capillary electrophoresis technology.Data from the assay component ATG_C_EBP_CIS was analyzed into 1 assay endpoint. This assay endpoint, ATG_C_EBP_CIS, was analyzed with bidirectional fitting relative to DMSO as the negative control and baseline of activity. Using a type of inducible reporter, measures of mRNA for gain or loss-of-signal activity can be used to understand the reporter gene at the transcription factor-level as they relate to the gene CEBPB. Furthermore, this assay endpoint can be referred to as a primary readout, because this assay has produced multiple assay endpoints where this one serves a reporter gene function. To generalize the intended target to other relatable targets, this assay endpoint is annotated to the dna binding intended target family, where the subfamily is basic leucine zipper.
# Human liver HepG2 cells are transiently transfected with multiple reporter transcription units (MRTUs) in 6-well plates using FuGene 6 reagent (Roche; 3 ml FuGene/1 mg DNA). The MRTU constructs are regulated by a cis-regulating element (promoter). […] A major difference between the CIS and TRANS system is that in CIS activities of endogenous TFs are measured, whereas the TRANS assay evaluates changes in activities of exogenous, chimeric NR-Gal4 proteins. […] At the end of 24 hour incubation, total RNA was isolated using TriZol reagent (Invitrogen). The isolated RNA is then reverse-transcribed using oligo(dT) primer and Mo-MLV reverse transcriptase (Invitrogen) with DNAse I (Ambion) treatment for 30 min. The one-tenth of the produced cDNA was amplified by PCR using Taq DNA polymerase (Invitrogen) and two reporter sequence-specific primers. The PCR products were fluorescently labeled by primer extension with 6-arboxyfluorescein (6-FAM) 5'-labeled reporter sequence-specific primer (2 min at 95 C, 20 s at 68 C and 10 min at 72 C) and these products were digested with 5U of HpaI (New England Biolabs) for 2h at 37 C. The fragments were purified using Qiaquick PCR columns (Qiagen), analyzed on an ABI 3130xL genetic analyzer (Applied Biosystems) with peak positions identified by using a set of X-rhodamine (ROX)-labeled MapMarker1000 molecular weight standards (BioVentures). The raw capillary electrophoresis data was processed using Attagraph software (Attagene).
# CCAAT/enhancer-binding protein beta (Homo sapiens), sequence (P17676 whole entry, looked up): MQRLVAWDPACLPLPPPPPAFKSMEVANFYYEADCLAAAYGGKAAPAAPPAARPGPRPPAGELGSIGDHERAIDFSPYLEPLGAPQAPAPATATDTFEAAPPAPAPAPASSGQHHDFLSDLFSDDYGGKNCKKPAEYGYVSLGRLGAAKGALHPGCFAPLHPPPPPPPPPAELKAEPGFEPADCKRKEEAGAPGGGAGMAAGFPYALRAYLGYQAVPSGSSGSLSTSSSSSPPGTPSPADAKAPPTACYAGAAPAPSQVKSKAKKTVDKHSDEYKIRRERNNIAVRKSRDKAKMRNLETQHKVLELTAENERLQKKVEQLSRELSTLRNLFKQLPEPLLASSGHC
SMILES,outcome,AC50
Cc1occc(=O)c1O,inactive,–
CC(=O)CC(c1ccccc1)c1c(O)c2ccccc2oc1=O (stereo not given),inactive,–
Cc1cc(SC2=C(O)C[C@@](CCc3ccc(N)cc3)(C(C)C)OC2=O)c(C(C)(C)C)cc1CO,inactive,–
CN(C)CCCN1c2ccccc2Sc2ccc(Cl)cc21,inactive,–
COC(=O)CCC(=O)OC,inactive,–
COc1ccc(C(=O)Nc2nc3ccccc3c(NCc3ccccc3)c2C#N)cc1,inactive,–
CC(C)NCC(O)c1ccc(O)c(O)c1 (stereo not given),inactive,–
Nc1nc(Cl)nc2c1ncn2[C@H]1C[C@H](O)[C@@H](CO)O1,inactive,–
O=C(O)c1cccnc1,inactive,–
O=[Si]=O,inactive,–
N[C@@H](Cc1c[nH]c2ccccc12)C(=O)O,inactive,–
CCCCCCCCCCCCCCCCO,inactive,–
O=C1O[C@H]([C@H](O)CO)C(O)=C1O,inactive,–
CCN(CC)CCOc1ccc(C(=C(Cl)c2ccccc2)c2ccccc2)cc1,inactive,17.4 µM (active)
CC(N)=O,inactive,–
CC1(C)C(=O)NC(=O)N1CO,inactive,–
CCCC(=O)O,inactive,–
OCC(CO)n1cnc(-c2ccc(F)cc2)c1-c1ccnc(Oc2ccccc2)n1,inactive,–
CC(C)(C)c1ccccc1,inactive,–
CC(C)c1cccc(C(C)C)c1NC(=O)NS(=O)(=O)c1cc(C(C)(C)O)co1,inactive,–

SMILES,outcome,AC50
O=NO,inactive,–
C=CCc1ccc(OC)c(OC)c1,inactive,–
O=C(Oc1ccccc1)c1cccc(C(=O)Oc2ccccc2)c1,inactive,–
CCc1nc(N)nc(N)c1-c1ccc(Cl)cc1,–,15 µM (active)
CCCCCCCCCC[N+](C)(C)[O-],inactive,–
Cc1ccc(-c2cc(C(F)(F)F)nn2-c2ccc(S(N)(=O)=O)cc2)cc1,inactive,–
Cc1cn([C@H]2C=C[C@@H](CO)O2)c(=O)[nH]c1=O,inactive,–
Cc1ccc(C(C)(C)C)c(O)c1,inactive,–
CCCCC(CC)COC(=O)CCCCCCCC(=O)OCC(CC)CCCC (stereo not given),inactive,–
CC(=O)[C@@]1(O)CC[C@H]2[C@@H]3CCC4=CC(=O)CC[C@]4(C)[C@H]3CC[C@@]21C,inactive,–
CCC(C)N(C)C(=O)c1cc2ccccc2c(-c2ccccc2Cl)n1 (stereo not given),inactive,–
O=C1CCCCC1,inactive,–
CCCCCCCCCCCCCCOS(=O)(=O)O,inactive,–
CN(C)C(=O)NC1(c2ccccc2)CCN(CCC[C@]2(c3ccc(Cl)c(Cl)c3)CCCN(C(=O)c3ccccc3)C2)CC1,–,5.22 µM (active)
NC(=Nc1ccccc1)Nc1ccccc1,inactive,–
C/C=C/C=C/C(=O)O,inactive,–
CN(C)CCCN(C)CCCN(C)C,inactive,–
CC(=O)O,inactive,–
C/C=C/c1ccc(OC)cc1,inactive,–
